# Rows were chosen to be rich in hits. Some 3.6% of all compounds tested hit in one or more screens of this group.
# HepG2 viability = counter-screen for TGF-b inhibitors: cytotoxicity in HepG2 cells; HepG2 CAGA-GFP viability, ATP luminescence, 18 h; Potency, µM (series often up to 46.1 µM), for inactives: at the top dose activity change, negative = cytotoxicity, usual class: cytotoxic; 410,000 compounds, 0.76% hits
#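 HepG2 CAGA-GFP cells (1000/well, DMEM with 1% FBS) received compound, then TGF-beta at 500 pg/mL final, and were incubated 18 hours at 37 degrees C. Viability was read by CellTiter-Glo luminescence. Media-only wells were set as complete cell-killing and DMSO as no toxicity.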
# Nrf2 block = Nrf2 pathway inhibition; 360,000 compounds, 2.1% hits; Potency, µM (highest dose often 46 µM), for inactives: at the top dose activity change, negative = inhibition, usual class: inhibitors; A549 ARE-Fluc reporter, luciferase luminescence, 18-24 h; note: % is set by controls: 0 for no effect and ±100 for the full control effect; nearly all actives have a fitted effect of over 60% in size
#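 Quantitative HTS in A549 cells stably bearing an antioxidant response element-firefly luciferase construct. Inhibition of Nrf2-driven transcription was scored by luminescence after 18-24 h of compound exposure at 37 °C.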
# Nrf2 activator = Nrf2 pathway activation | AREc32 ARE-luciferase reporter (MCF7-derived line), luminescence, 24 h | Potency, µM (doses to about 46.1 µM), for the others: at the highest dose activation, hits mostly activators | 410,000 compounds, 0.31% hits; note: % of control where 0% means no effect; nearly all actives have a fitted effect of over 65% in size
#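 Luciferase luminescence (Steady-Glo, 30 min at room temperature) served as the read-out of ARE activation in AREc32 cells treated with compounds for 24 hr at 37 deg C.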
# A549 viability = kills or reduces viability of A549 cells in Nrf2 counter-screen; Potency, µM (titrated, usually from 46 µM), for the others: at the top dose activity change, negative = cytotoxicity, actives largely listed as inhibitors; AID 504648; A549 ARE-Fluc cells, CellTiter-Fluor viability, 18-24 h; 390,000 compounds, 0.16% hits; note: % is set by controls: 0 for no effect and ±100 for the full control effect
#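 A549 ARE-Fluc cells in 5% FBS OPTI-MEM, 5000 cells/well, rested 2 h then exposed to compounds in concentration-response for 18-24 h at 37 °C. Viability by CellTiter-Fluor fluorescence (Ex 405/Em 525) after 30 min; luciferase luminescence (BugLite, 15 min, RT) read afterwards.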
# TGFb SMAD3 inh = inhibitors of TGF-b signaling; HepG2 CAGA-GFP TGF-b/SMAD3 reporter, GFP fluorescence, 18 h; TGF-beta stimulated, 500 pg/mL final; AID 588855; 410,000 compounds, 1.2% hits; Potency, µM (top dose mostly 46.1 µM), for inactives: top-dose activity, negative = inhibition, hits mostly inhibitors; note: % is set by controls: 0 for no effect and ±100 for the full control effect; nearly all actives have a fitted effect of over 65% in size
#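 Inhibition was scored as loss of TGF-beta-induced (500 pg/mL final, 18 hours, 37 degrees C) GFP in HEPG2 cells carrying a CAGA-GFP reporter, in DMEM with 1% FBS. Well GFP was summed per cell; Activity was normalised to unstimulated and stimulated DMSO wells, then concentration-response fitting.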
# The depositor's hits bear a star; i = inactive; ? = inconclusive; . = not tested or not shown; ! = not active in a repeat; [ ] = another dose, or the depositor's remark. Calls come from the whole dose curve; as a rule, active = well fitted curve in the direction sought with a large enough effect; inconclusive = small, poorly fitted or top-dose-only effect, or another doubt; inactive = no such curve, though single readings can be large; an effect the other way counts as inactive or inconclusive. Potency is the fitted concentration of half-maximal effect.
SMILES,HepG2 viability,Nrf2 block,Nrf2 activator,A549 viability,TGFb SMAD3 inh
Cn1cc(CN(C(=O)Nc2ccccc2)C2CCCCC2)c2ccccc21,16µM*,-26%,-1%,-23%,?
CC(C)(CC(=O)O)CC(=O)NCc1c(Cl)cccc1Sc1ccc(Cl)cc1,-16%,10%,-1%,0%,0%
O=C1NC(=O)C([N+](=O)[O-])=C(O)C1=O,5%,.,0%,.,3%
COc1ccccc1NC(=O)C(C)OC(=O)/C=C/c1ccc2ccccc2n1 (stereo unspecified),-121%,2%,18µM*,2%,-20%
O=C(NCCc1ccccc1)c1ccc(CSc2nc3ccncc3n2Cc2ccccc2F)cc1,-19%,?,4%,-24%,7.1µM*
CCOc1ccc(-c2cccc(NS(=O)(=O)c3ccc(Cl)s3)c2)nn1,-16%,.,1%,6%,-10%
COc1cc(NC(=O)c2ccccc2)c(OC)cc1Cl,4%,-4%,16%,-1%,-13%
CCN(CC(=O)Nc1ccccc1C(F)(F)F)C(=O)c1ccc2[nH]c3c(c2c1)CC(C)CC3 (stereo unspecified),-6%,26µM*,2%,?,?
Cc1ccc(-c2nc3ccccc3[nH]2)cc1NC(=O)COc1ccccc1[N+](=O)[O-],-75%,?,-3%,?,11µM*
O=C(NCCc1csc2nc(-c3ccccc3F)nn12)c1ccccc1C(F)(F)F,-6%,.,?,-2%,-7%
CC(=O)c1cccc(NC(=O)c2cc(Cl)sc2Cl)c1,21%,10%,?,-1%,-3%
CCOc1ccccc1-n1c(SCC(=O)Nc2ccc(CC)cc2)nc2n[nH]c(C)c2c1=N,10%,.,0%,?,?
COc1cc2c(cc1OC)C(c1ccc(-c3ccc(Cl)c(Cl)c3)o1)=NCC2,11µM*!,9.2µM*,3%,.,11µM*
CN(Cc1ccccc1)C(=O)CSc1c2c(nc3ccc(Cl)cc13)CCCC2,22µM*,?,?,?,?
CCCCNS(=O)(=O)c1ccc2nc(NC(=O)c3cccnc3)sc2c1,-1%,.,0%,-4%,29%
CC1=C(C(=O)N2CCOCC2)CC(CC(=O)NC(c2ccccc2)c2ccccc2)C(=O)N1Cc1ccc(C(C)(C)C)cc1 (stereo unspecified),21%,.,1%,.,?
COc1ccc(CNC(=O)NC(C)(C)c2cccc(C(C)(C)NC(=O)NCc3ccc(OC)cc3)c2)cc1,4%,1%,1%,-3%,1%
CC(C)(C)c1ccc(/C=C(\c2nc3ccccc3[nH]2)S(=O)(=O)c2ccccc2)cc1,-51%,?,?,?,16µM*
CCCCNc1oc(-c2ccc(COc3ccc(OC)cc3)o2)nc1C#N,-14%,-23%,4%,7%,5%
CCn1nc(NC(=O)c2ccncc2)c2cc3cc(C)ccc3nc21,-11%,9%,0%,-13%,-2%
CCOCCCNC(=O)c1[nH]c2cc(OC)ccc2c1Sc1ccccc1,4%,26µM*,0%,-24%,-5%
O=C(Nc1ccccc1)c1cc(C2COCCN2C(=O)c2cccs2)on1 (stereo unspecified),-24%,.,0%,.,-3%
CCn1nc(C)cc1-c1nnc(SCC(=O)Nc2ccccc2)n1CCCOC,-7%,2%,0%,1%,0%
COc1ccc(-c2nc(Cn3c(SCc4cccc(F)c4)nc4cccnc43)c(C)o2)cc1,-41%,21µM*,-1%,-25%,?
CC(C)c1nnc(NC(=O)c2nc(S(=O)(=O)Cc3ccccc3F)ncc2Cl)s1,-104%,5%,-2%,-12%,13µM*
NS(=O)(=O)c1ccc(CCNC(=O)CN2CCN(c3cccc(Cl)c3)CC2)cc1,-31%,?,0%,-4%,-33%
CCCCNC(=O)c1ccc(-c2nc(CS(=O)(=O)c3ccc(C)cc3)c(C)o2)cc1,12%,5%,0%,1%,18%
